Inconclusive results are not listed. Calls of active or inactive are those of the source. Unless noted, the call rests on the fitted dose curve; in most records, active means well fitted curve in the direction sought with a large enough effect in the repeat runs; inconclusive means weak or mixed curves; inactive means no such curve, though single readings can be large; an effect the other way counts as inactive or inconclusive.

The nature of assay [1]: qHTS assay to identify small molecule antagonists of the glucocorticoid receptor (GR) signaling pathway - cell viability counter screen (AID 720693). Further: nearly all actives have a fitted effect of over 55% in size.
Assay [2] is described as follows: qHTS assay for identifying genotoxic compounds that show differential cytotoxicity against isogenic chicken DT40 cell lines with known DNA damage response pathways - wild type cell line (AID 743012). Further: nearly all actives have a fitted effect of over 60% in size. Further: potency means the concentration at half of the fitted maximal effect. The gist of the method:
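Luminescent ATP viability signal (CellTiter-Glo, 30 min RT) recorded after wild type DT40 cells were incubated with compounds for 40 h at 37 C/5% CO2.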

A short description of assay [3]: qHTS assay for identifying genotoxic compounds that show differential cytotoxicity against isogenic chicken DT40 cell lines with known DNA damage response pathways - Rad54/Ku70 mutant cell line (AID 743015). Further: nearly all actives have a fitted effect of over 60% in size.
Assay [4] can be described thus: qHTS assay to identify small molecule antagonists of the androgen receptor (AR) signaling pathway - cell viability counter screen (AID 743033; further: nearly all actives have a fitted effect of over 45% in size).
A short description of assay [5]: qHTS assay to identify small molecule antagonists of the androgen receptor (AR) signaling pathway using the MDA cell line - cell viability counter screen (AID 743041; further: nearly all actives have a fitted effect of over 45% in size). Put shortly: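 In this qHTS counter assay, fluorescence intensity after CellTiter-Fluor addition indicated viability of MDA-kb2 AR-luc cells given compounds and R1881 for 16 h at 37C.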
Assay [6] in a line: qHTS assay to identify small molecule antagonists of the thyroid receptor (TR) signaling pathway - cell viability counter screen (AID 743064). Further: nearly all actives have a fitted effect of over 50% in size. The gist of the method:
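Same-well viability check: GH3.TRE-Luc cells stimulated with 1 nM T3 alongside test compound for 23.5 h, followed by CellTiter-Fluor fluorescence.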

Assay [7] in a line: qHTS assay to identify small molecule antagonists of the thyroid receptor (TR) signaling pathway (AID 743065). Further: series mostly up to about 70 µM; nearly all actives have a fitted effect of over 55% in size. Put shortly: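 GH3.TRE-Luc rat pituitary cells carrying two TR response elements driving luciferase were plated for 4 h, given compound plus 1 nM T3 (final), and incubated 23.5 h at 37 C. ONE-Glo luminescence measured reporter inhibition; CellTiter-Fluor fluorescence tracked cytotoxicity.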

Assay [8] has as its system thyroid hormone receptor (rat, GH3 cells). The assay is described as follows: qHTS assay to identify small molecule agonists of the thyroid receptor (TR) signaling pathway (AID 743066; calls by dose curve).
Assay [9] is described as follows: qHTS assay to identify small molecule antagonists of the estrogen receptor alpha (ER-alpha) signaling pathway - cell viability counter screen (AID 743074; calls by dose curve;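 further: HEK293 cells carrying ER-alpha-UAS-bla reporter stimulated with 17beta-estradiol; nearly all actives have a fitted effect of over 45% in size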).
Assay [10] concerns the target Estrogen receptor (Homo sapiens) (UniProt P03372). The assay is described as follows: qHTS assay to identify small molecule agonists of the estrogen receptor alpha (ER-alpha) signaling pathway (AID 743075; calls by dose curve;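 further: HEK293 GripTite cells with ER-alpha and UAS-driven beta-lactamase reporter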).
Assay [11] has the same target. The assay is described as follows: qHTS assay to identify small molecule agonists of the estrogen receptor alpha (ER-alpha) signaling pathway using the BG1 cell line (AID 743079). Further: nearly all actives have a fitted effect of over 20% in size.
Assay [12] in a line: qHTS assay to identify small molecule antagonists of the estrogen receptor alpha (ER-alpha) signaling pathway using the BG1 cell line (AID 743080; calls by dose curve;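 further: BG1 cells stimulated with 17beta-estradiol alongside compound; series mostly up to about 70 µM; nearly all actives have a fitted effect of over 25% in size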). Put shortly: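 Seeding, 24 h rest, compound transfer from DMSO, 17beta-estradiol addition, 21.5 h incubation, CellTiter-Fluor (30 min, 37 C), then ONE-Glo (30 min, room temperature): this sequence was run on BG1-Luc-4E2 reporter cells.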

Assay [13] in a line: qHTS assay to identify small molecule antagonists of the estrogen receptor alpha (ER-alpha) signaling pathway using the BG1 cell line - cell viability counter screen (AID 743081).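 Further: compound given together with 17beta-estradiol as the ER stimulus; series mostly up to about 70 µM; nearly all actives have a fitted effect of over 45% in size.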
The target in assay [14] is Aromatase (Homo sapiens) (UniProt P11511). The assay is described as follows: qHTS assay to identify aromatase inhibitors (AID 743083). Further: series mostly up to about 70 µM; nearly all actives have a fitted effect of over 55% in size.
Sequence of Aromatase (Homo sapiens) (P11511 whole entry, looked up): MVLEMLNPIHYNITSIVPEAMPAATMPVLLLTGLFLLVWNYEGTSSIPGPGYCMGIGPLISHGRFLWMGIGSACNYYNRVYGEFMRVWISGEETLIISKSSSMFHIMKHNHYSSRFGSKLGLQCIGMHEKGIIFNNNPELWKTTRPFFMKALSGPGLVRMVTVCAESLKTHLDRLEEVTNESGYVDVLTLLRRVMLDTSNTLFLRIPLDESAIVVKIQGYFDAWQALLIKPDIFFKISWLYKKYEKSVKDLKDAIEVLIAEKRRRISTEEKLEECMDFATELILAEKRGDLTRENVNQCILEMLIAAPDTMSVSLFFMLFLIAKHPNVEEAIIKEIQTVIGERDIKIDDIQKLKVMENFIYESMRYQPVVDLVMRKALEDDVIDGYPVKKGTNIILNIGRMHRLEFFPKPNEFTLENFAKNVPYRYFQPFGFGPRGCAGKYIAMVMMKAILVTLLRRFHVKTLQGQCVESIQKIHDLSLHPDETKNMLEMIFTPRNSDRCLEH
The nature of assay [15]: qHTS assay to identify aromatase inhibitors - cell viability counter screen (AID 743084).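 Further: cells stimulated with testosterone during compound exposure; nearly all actives have a fitted effect of over 55% in size.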
Assay [16] can be described thus: qHTS assay for identifying genotoxic compounds that show differential cytotoxicity against isogenic chicken DT40 cell lines with known DNA damage response pathways - Rev3 mutant cell line (AID 743014). Further: nearly all actives have a fitted effect of over 55% in size.
Assay [17] deals with Androgen receptor (Homo sapiens) (UniProt P10275). The assay is described as follows: qHTS assay to identify small molecule agonists of the androgen receptor (AR) signaling pathway using the MDA cell line (AID 743040; further: nearly all actives have a fitted effect of over 20% in size). The gist of the method:
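Cell-based luciferase reporter: MDA-kb2, MMTV promoter (AR + GR response elements). 16 h compound exposure at 37C; ONE-Glo, 30 min RT, luminescence.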

The target is the same in assay [18]. The assay is described as follows: qHTS assay to identify small molecule antagonists of the androgen receptor (AR) signaling pathway using the MDA cell line (AID 743042; further: nearly all actives have a fitted effect of over 55% in size). The gist of the method: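 MDA-kb2 cells (human breast carcinoma, stably carrying an MMTV-luciferase reporter responsive to AR and GR) were plated at 3,000 cells/well and preincubated 5 hr at 37C, then given compound plus R1881 agonist for 16 h. ONE-Glo luminescence was read.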

For assay [19], the target named is Estrogen receptor (Homo sapiens) (UniProt P03372). The assay is described as follows: qHTS assay to identify small molecule antagonists of the estrogen receptor alpha (ER-alpha) signaling pathway (AID 743069; active means well fitted curve in the direction sought with a large enough effect in the signal ratio in the repeat runs, not every such curve was filed as active; the % refers to the signal ratio). Put shortly: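 A 17beta-estradiol challenge was applied right after compound transfer to ER-alpha-UAS-bla HEK293 cells previously kept in charcoal-stripped serum. Plates stood 18 hr at 37C and 5% CO2; fluorescence was read following 2 hr FRET substrate loading at room temperature.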
Sequence of Estrogen receptor (Homo sapiens) (P03372 whole entry, looked up): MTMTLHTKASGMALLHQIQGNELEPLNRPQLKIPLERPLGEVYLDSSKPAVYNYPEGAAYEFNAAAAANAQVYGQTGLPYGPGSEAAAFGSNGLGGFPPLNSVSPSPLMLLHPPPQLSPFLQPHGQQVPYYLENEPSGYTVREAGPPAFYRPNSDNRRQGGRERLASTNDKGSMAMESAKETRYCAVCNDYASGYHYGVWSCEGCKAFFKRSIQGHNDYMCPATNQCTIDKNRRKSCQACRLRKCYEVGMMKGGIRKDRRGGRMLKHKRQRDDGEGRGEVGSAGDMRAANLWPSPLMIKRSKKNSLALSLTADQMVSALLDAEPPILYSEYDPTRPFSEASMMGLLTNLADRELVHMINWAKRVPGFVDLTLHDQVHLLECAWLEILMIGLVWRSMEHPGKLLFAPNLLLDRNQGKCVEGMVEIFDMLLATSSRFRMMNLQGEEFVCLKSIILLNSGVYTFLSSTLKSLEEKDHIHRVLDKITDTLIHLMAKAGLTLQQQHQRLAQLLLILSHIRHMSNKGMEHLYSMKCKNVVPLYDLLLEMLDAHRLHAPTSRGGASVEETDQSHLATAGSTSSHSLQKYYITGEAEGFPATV

Sequence of Androgen receptor (Homo sapiens) (P10275 whole entry, looked up): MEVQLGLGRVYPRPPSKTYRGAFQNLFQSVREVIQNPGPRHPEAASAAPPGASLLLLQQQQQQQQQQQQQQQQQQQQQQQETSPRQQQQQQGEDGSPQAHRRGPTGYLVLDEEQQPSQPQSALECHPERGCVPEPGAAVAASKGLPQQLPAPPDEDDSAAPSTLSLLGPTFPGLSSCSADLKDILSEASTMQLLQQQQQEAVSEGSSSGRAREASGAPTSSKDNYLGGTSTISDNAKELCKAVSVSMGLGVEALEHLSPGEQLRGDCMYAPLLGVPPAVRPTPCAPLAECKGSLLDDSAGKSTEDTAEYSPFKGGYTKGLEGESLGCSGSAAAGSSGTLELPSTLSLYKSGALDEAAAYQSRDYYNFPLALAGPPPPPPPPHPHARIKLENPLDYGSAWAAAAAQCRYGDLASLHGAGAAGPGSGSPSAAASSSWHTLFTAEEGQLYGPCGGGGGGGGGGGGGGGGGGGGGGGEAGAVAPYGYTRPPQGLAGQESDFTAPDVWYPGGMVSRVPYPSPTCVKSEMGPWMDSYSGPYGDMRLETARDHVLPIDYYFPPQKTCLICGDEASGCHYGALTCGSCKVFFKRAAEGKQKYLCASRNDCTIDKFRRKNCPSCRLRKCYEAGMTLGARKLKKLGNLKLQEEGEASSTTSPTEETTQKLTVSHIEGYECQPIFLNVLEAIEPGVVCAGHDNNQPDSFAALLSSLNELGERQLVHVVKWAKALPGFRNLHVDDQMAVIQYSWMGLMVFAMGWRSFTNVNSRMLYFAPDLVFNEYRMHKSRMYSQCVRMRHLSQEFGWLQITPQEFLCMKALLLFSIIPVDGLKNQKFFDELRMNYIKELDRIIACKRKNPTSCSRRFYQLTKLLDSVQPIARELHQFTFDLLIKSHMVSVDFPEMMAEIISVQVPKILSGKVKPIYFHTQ

Turning to `CC(=O)CCc1ccc(OC(C)=O)cc1`, the molecule was called inactive in [1], in assay [4], in assay [8], in [9], in assay [12] and in assay [14]. Besides, the Potency result in [2], in [3], in [5], in assay [6], in assay [7] and in assay [10] was “inactive” in each case. The Potency entry in assay [11], in [13] and in assay [15] was “inactive” in each case.

For `CC(=O)OC1CCCCC1C(C)(C)C` (stereo not given), the outcome in assay [1], in assay [4], in assay [18], in [8], in [19] and in [9] was inactive. Moreover, the molecule was called inactive in [12] and in [14]. Also, the Potency result in assay [16], in assay [3], in assay [17], in [5], in [6] and in [7] was “inactive” in each case. For the same molecule, the Potency result in assay [10], in assay [11], in assay [13] and in assay [15] was “inactive” each time.

Take `CC(=O)CCC1=C(C)CCCC1(C)C`: the molecule was called inactive in assay [1], in [4], in [8], in [9], in assay [12] and in [14]. For the same molecule, the Potency result in assay [2], in [5], in [6], in [7], in [11] and in assay [13] was “inactive” each time. The Potency result in assay [15] is “inactive”.

Regarding `CC(=O)Nc1ccc(OC(=O)c2ccccc2OC(C)=O)cc1`, the result in assay [1], in assay [4], in assay [8], in assay [9], in assay [12] and in assay [14] was inactive. In addition, the Potency result in [2], in assay [3], in [5], in assay [6], in [7] and in [10] was “inactive” each time. In addition, the Potency entry in assay [11], in [13] and in assay [15] was “inactive” in each case.

As to `Nc1nc(-c2ccccc2)c(Br)c(=O)[nH]1`, the call in [1], in assay [4], in assay [19], in assay [9], in [12] and in assay [14] was inactive. Also, the Potency result in assay [2], in assay [3], in assay [17], in [5], in assay [6] and in assay [10] was “inactive” in each case. For the same molecule, the Potency result in assay [11], in [13] and in [15] was “inactive” each time.

With `Cc1ncc([N+](=O)[O-])n1CC(C)O` (stereo not given), the molecule was called inactive in [1], in assay [4], in assay [8], in assay [19], in assay [9] and in [12]. Further, in [14], the result was inactive. For the same molecule, the Potency result in assay [2], in assay [3], in assay [5], in [6], in assay [7] and in assay [10] was “inactive” each time. Further, the Potency entry in [11], in [13] and in assay [15] was “inactive” in each case.

Regarding `NCc1ccc(S(N)(=O)=O)cc1`, the molecule was called inactive in [1], in [8], in [9] and in assay [14]. For the same molecule, the Potency result in assay [2], in assay [16], in [3], in assay [5], in [6] and in assay [7] was “inactive” each time. For the same molecule, the Potency result in assay [13] and in [15] was “inactive” in each case.

Consider `Cc1ccc(C(C)NC(=O)[C@@H](NC(=O)OC(C)C)C(C)C)cc1` (stereo not given in full), for which the molecule was called inactive in assay [1], in assay [8], in assay [9] and in assay [14]. The Potency entry in assay [2], in [16], in assay [3], in [5], in assay [6] and in assay [13] was “inactive” in each case. In addition, in assay [15], the Potency entry was “inactive”.

For the molecule `CC(C)NCC(O)c1ccc2ccccc2c1` (stereo not given), the molecule was called inactive in assay [1], in [4], in assay [8], in [9] and in [14]. Also, the Potency in assay [2] was 15 µM (active). For the same molecule, the Potency result in assay [5], in [6], in assay [7], in assay [13] and in assay [15] was “inactive” in each case.

`CN(C)CCN(C)CCO`: the call in assay [1], in assay [19], in assay [9], in assay [12] and in assay [14] was inactive. The Potency entry in assay [2], in assay [16], in assay [3], in [5], in [6] and in [10] was “inactive” throughout. Further, the Potency result in assay [11], in [13] and in [15] was “inactive” each time.

The record behind these values is PubChem BioAssay (Tox21).
